Hits are enriched below; roughly 11% of the tested compounds scored in any of these assays.
HTT aggregate = qHTS Multiplex Assay to Identify Dual Action Probes in a Cell Model of Huntington: Aggregate Formation (GFP). PC12 HttQ103-GFP aggregates, Acumen cytometry, 40 h. Potency, µM (series often up to 46.1 µM), inactives show at the top dose activity change, negative = inhibition, usual class: inhibitors. 220,000 tested, 1.1% active; further: potency means the concentration at half of the fitted maximal effect; on the % scale 0 is the no-effect control and ±100 the full control effect; nearly all actives have a fitted effect of over 60% in size
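PC12 cells with ecdysone-inducible HTT exon1 Q103-GFP, induced by 100 nM tebufenozide, given compounds in a concentration series. GFP aggregates (1–25 um, 6 SD above background) counted in lysates by laser-scanning cytometry, 488 nm excitation.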
HPGD block = qHTS Assay for Inhibitors of HPGD (15-Hydroxyprostaglandin Dehydrogenase); Potency, µM, without a hit: at the top dose activity change, negative = inhibition, most hits filed as inhibitors; 150,000 tested, 4.3% active; 15-hydroxyprostaglandin dehydrogenase [NAD(+)] (Homo sapiens), P15428; purified HPGD, NADH fluorescence kinetic, PGE2 substrate; active means well fitted inhibition curve with a large enough effect, not every such curve was filed as active; inconclusive means small, poorly fitted or top-dose-only effect, or another doubt; inactive means no such curve, though single readings can be large or run the other way; further: potency means the concentration at half of the fitted maximal effect; on the % scale 0 is the no-effect control and ±100 the full control effect
Target sequence (P15428 whole entry, looked up): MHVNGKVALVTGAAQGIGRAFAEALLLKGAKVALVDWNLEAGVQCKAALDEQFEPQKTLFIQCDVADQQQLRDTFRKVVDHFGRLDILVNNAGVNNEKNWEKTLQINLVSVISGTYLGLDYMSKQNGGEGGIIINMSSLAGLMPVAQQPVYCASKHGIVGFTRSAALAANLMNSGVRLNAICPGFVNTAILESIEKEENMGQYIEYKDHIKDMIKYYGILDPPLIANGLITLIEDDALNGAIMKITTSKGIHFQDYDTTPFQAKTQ
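20 nM HPGD preincubated 15 min at room temperature with compound in 50 mM Tris-HCl pH 8, 0.01% Tween 20. Started with 1 mM NAD+ and 30 uM prostaglandin E2; NADH fluorescence (360/450 nm) read 5 times over 30-s intervals, last minus first.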
GoLoco inh red = qHTS Assay for Inhibitors of RGS12 GoLoco Motif Activity (Red Fluorophore); Guanine nucleotide-binding protein G(i) subunit alpha-1 (Homo sapiens), P63096; Gai1:RGS12 GoLoco peptide FP, rhodamine, 10 min; Potency, µM (highest dose often 61.6 µM), for inactives: at the top dose activity, negative = inhibition, hits mostly inhibitors; 230,000 tested, 0.44% active; AID 880, 2007; active means well fitted inhibition curve with a large enough effect, not every such curve was filed as active; inactive means no such curve, though single readings can be large or run the other way; further: potency means the concentration at half of the fitted maximal effect; on the % scale 0 is the no-effect control and ±100 the full control effect; nearly all actives have a fitted effect of over 30% in size
PNC inhibitor = High Content Assay for Compounds that inhibit the Assembly of the Perinucleolar Compartment. PC3M PTB-GFP, PNC prevalence imaging, 16 h; stronger effect = lower value. activity change (PNC), negative = inhibition, % at 10 µM. 140,000 tested, 3.1% active;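 active means readout at or below -70, meaning at least 70% loss of cells showing the perinucleolar compartment, a nuclear body marking cancer cells; inconclusive means readout between -30 and a set limit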;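 further: plate controls were DMSO wells for no effect and camptothecin positive control wells for full effect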
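PC3M cells stably expressing PTB-GFP, 750–1000 cells/well, treated 16 h at 37 °C with compound (23 nl of library stock), in duplicate. After paraformaldehyde fixation and Hoechst stain, imaged at 20x; PNC prevalence scored by image analysis.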
ALDH1A1 inh = qHTS Assay for Inhibitors of Aldehyde Dehydrogenase 1 (ALDH1A1) | Purified ALDH1A1, NADH fluorescence, propionaldehyde substrate | Potency, µM (top dose mostly 75.3 µM), inactives show at the top dose activity, negative = inhibition, hits mostly inhibitors | 220,000 tested, 7.3% active | AID 1030, 2008; active means well fitted inhibition curve with a large enough effect, not every such curve was filed as active; inconclusive means small, poorly fitted or top-dose-only effect, or another doubt; inactive means no such curve, though single readings can be large or run the other way;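 further: potency means the concentration at half of the fitted maximal effect; plate controls were no enzyme wells and a reference inhibitor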
Target sequence (P00352 whole entry, looked up): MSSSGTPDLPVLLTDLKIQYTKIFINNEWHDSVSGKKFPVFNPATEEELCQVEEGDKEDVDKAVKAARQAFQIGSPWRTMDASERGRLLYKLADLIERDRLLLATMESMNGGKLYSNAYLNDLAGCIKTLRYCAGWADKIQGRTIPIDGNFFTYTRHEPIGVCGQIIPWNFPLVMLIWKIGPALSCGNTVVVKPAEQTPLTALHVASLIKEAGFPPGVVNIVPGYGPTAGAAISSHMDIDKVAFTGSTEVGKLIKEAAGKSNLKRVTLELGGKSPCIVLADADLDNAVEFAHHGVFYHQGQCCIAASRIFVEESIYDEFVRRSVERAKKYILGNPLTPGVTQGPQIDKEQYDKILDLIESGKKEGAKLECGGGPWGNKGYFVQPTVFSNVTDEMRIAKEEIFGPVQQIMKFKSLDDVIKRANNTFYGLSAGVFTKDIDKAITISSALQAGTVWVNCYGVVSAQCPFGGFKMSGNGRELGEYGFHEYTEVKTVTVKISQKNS
HTT cytoprotect = qHTS Multiplex Assay to Identify Dual Action Probes in a Cell Model of Huntington: Cytoprotection (ATP). AID 1471, 2008. 230,000 tested, 0.14% active. Potency, µM (titrated, usually from 56.4 µM), for inactives: cytoprotection (ATP increase), most hits filed as activators. PC12 HTT-Q103 induced, cytoprotection, ATP luminescence, 40 h; further: potency means the concentration at half of the fitted maximal effect; % of control where 0% means no effect; nearly all actives have a fitted effect of over 45% in size
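PC12 cells stably carrying ecdysone-inducible Htt exon 1 (Q103)–GFP were induced with 100 nM tebufenozide (final) alongside library compounds in a dose series. Cytoprotection was scored as retained ATP by ATPlite luminescence.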
The depositor's hits bear a star; [ ] = dose if it differs, or a comment. Unless noted, the call rests on the fitted dose curve; in most records, active means well fitted curve in the direction sought with a large enough effect; inconclusive means small, poorly fitted or top-dose-only effect, or another doubt; inactive means no such curve, though single readings can be large; an effect the other way counts as inactive or inconclusive.

Screening CCCOC(=O)/C(=C\c1ccc([N+](=O)[O-])o1)NC(=O)c1ccccc1 returned HTT aggregate 23.2%, HPGD block -14.1%, GoLoco inh red 41.3%, PNC inhibitor 141.9, ALDH1A1 inh -2.6% and HTT cytoprotect 1.4%[10 µM].
Cc1ccccc1NC(=O)Cn1cnc2c(oc3nc4c(cc32)COC(C)(C)C4)c1=O was read as HTT aggregate 20.2%, HPGD block -10.3%, GoLoco inh red 7.5%, PNC inhibitor 21.1, ALDH1A1 inh 22.4µM* and HTT cytoprotect -14.7%[10 µM].
Screening O=c1[nH]n(-c2ccc(F)cc2)c2ncccc12 returned HTT aggregate -3.6%, HPGD block 17.8µM*, GoLoco inh red -10.8%, PNC inhibitor 10.3, ALDH1A1 inh 7.2% and HTT cytoprotect 6.6%.
For COc1ccc(C(=O)N2CCOC2CNC(=O)C(=O)NCc2ccc(Cl)cc2)cc1 (stereo not drawn) the results were HTT aggregate -3.8%, GoLoco inh red 6.0%, ALDH1A1 inh 1.0% and HTT cytoprotect -25.8%.
CC(=O)Oc1cccc(N2C(=O)c3ccc(C(=O)Nc4cccnc4)cc3C2=O)c1 was read as HTT aggregate 2.7%, GoLoco inh red 2.0%, ALDH1A1 inh 17.8µM* and HTT cytoprotect -27.2%.
For CCOC(=O)c1ccc(N2C(=O)CC(N3CCC(C(N)=O)(N4CCCCC4)CC3)C2=O)cc1 (stereo not drawn) the results were HTT aggregate -0.9%, HPGD block -13.0%, GoLoco inh red -6.1%, PNC inhibitor inconclusive, ALDH1A1 inh 8.91µM* and HTT cytoprotect -13.5%[10 µM].
Screening COc1ccc(CCNC(=O)C23CN(Cc4ccccc4)CC2C(c2cccc([N+](=O)[O-])c2)=NO3)cc1 (stereo not drawn) returned HTT aggregate 6.8%, HPGD block -25.1%, GoLoco inh red 4.9%, PNC inhibitor -19.3, ALDH1A1 inh 8.91µM* and HTT cytoprotect 13.4%[10 µM].
For Nc1nnc(SCC(=O)c2ccc([N+](=O)[O-])cc2)s1 the results were HTT aggregate 15.7%, GoLoco inh red -12.2%, ALDH1A1 inh 2.82µM* and HTT cytoprotect -30.1%.
Screening COc1cccc(C(=O)Nc2nc(C)cs2)c1 returned HTT aggregate 5.6%, HPGD block inconclusive, GoLoco inh red 4.4%, PNC inhibitor 18.3, ALDH1A1 inh 8.4% and HTT cytoprotect -50.2%.
`Cc1ccccc1-c1cc2nc(-c3ccc([N+](=O)[O-])cc3)cc(=O)n2[nH]1` gave HTT aggregate 7.1%[9.22 µM], GoLoco inh red 8.2%, ALDH1A1 inh -5.8% and HTT cytoprotect 16.9%[10 µM].
For COc1ccc(C)cc1Nc1cc(C)nc2nc(C)nn12 the results were HTT aggregate 11.0%, HPGD block 1.41µM*, GoLoco inh red -0.3%, PNC inhibitor 12.5, ALDH1A1 inh 6.8% and HTT cytoprotect -9.5%.
`CC1CCCC(C)N1C(=O)CSc1nnc(CSc2ncccn2)n1C` (stereo not drawn) gave HTT aggregate -6.4%, HPGD block -12.3%, GoLoco inh red -6.4%, PNC inhibitor -100.0*, ALDH1A1 inh inconclusive and HTT cytoprotect 3.9%[10 µM].
Screening Cc1ccc(S(=O)(=O)Nc2cc(NC(=O)CN3CCOCC3)ccc2Cl)cc1 returned HTT aggregate 29.0%, HPGD block -10.9%, GoLoco inh red 42.4%, PNC inhibitor inconclusive, ALDH1A1 inh 17.8µM* and HTT cytoprotect -15.3%.
`CCOC(=O)c1c(NC(=O)CN2CCOCC2)sc2c1CC(C)(C)OC2` gave HTT aggregate 6.4%, HPGD block -15.9%, GoLoco inh red 2.0%, PNC inhibitor inconclusive, ALDH1A1 inh 14.1µM* and HTT cytoprotect -21.3%.
Screening O=C(CNC(=O)c1ccco1)OCc1ccc(Cl)cc1 returned HTT aggregate -12.7%, HPGD block -12.1%, GoLoco inh red 3.3%, PNC inhibitor -80.9*, ALDH1A1 inh inconclusive and HTT cytoprotect 2.3%.
COc1cc(S(=O)(=O)N2CCC(c3nc4ccccc4s3)CC2)ccc1S(=O)(=O)N1CC(C)CC(C)C1 (stereo not drawn) was read as HTT aggregate -10.7%, HPGD block -10.5%, GoLoco inh red -9.1%, PNC inhibitor 257.1, ALDH1A1 inh -2.3% and HTT cytoprotect 4.1%[10 µM].
Screening COc1ccc(-n2nnc3c(SCC(=O)Nc4ccc5c(c4)OCCO5)ncnc32)cc1 returned HTT aggregate 8.4%, HPGD block -17.9%, GoLoco inh red 20.3%, PNC inhibitor -83.4*, ALDH1A1 inh inconclusive and HTT cytoprotect -52.5%.
`Cc1cc(NC(=O)CN2CC(C)OC(C)C2)n(-c2nc3ccccc3s2)n1` (stereo not drawn) gave HTT aggregate -1.7%, HPGD block -15.8%, GoLoco inh red 0.6%, PNC inhibitor -99.2*, ALDH1A1 inh 3.9% and HTT cytoprotect -11.8%.
Screening COc1ccc(CCCC(=O)N/N=C/c2cccc(OC)c2O)cc1C returned HTT aggregate -3.1%, HPGD block -19.3%, GoLoco inh red 9.0%, PNC inhibitor inconclusive and ALDH1A1 inh -2.3%.
For N/C(=N\OC(=O)CCCOc1ccccc1)c1cccc([N+](=O)[O-])c1 the results were HTT aggregate -11.0%, GoLoco inh red 6.0% and ALDH1A1 inh -1.2%.
O=[N+]([O-])c1ccc(Cl)cc1Cl was read as HPGD block -1.6%, GoLoco inh red -1.1%, ALDH1A1 inh -0.8% and HTT cytoprotect 0.0%.
Screening O=C(Nc1ccc(O)c2c(=O)cc(-c3ccccc3Cl)oc12)c1ccc(Br)cc1 returned HPGD block 1.12µM*, GoLoco inh red 6.3%, ALDH1A1 inh -6.2% and HTT cytoprotect inconclusive.
`CCc1nnc(NC(=O)CCC(=O)N2CCN(C3c4ccccc4-c4ccccc43)CC2)s1` gave HTT aggregate 6.3%, HPGD block -1.9%, GoLoco inh red -8.4%, PNC inhibitor 38.4, ALDH1A1 inh 5.8% and HTT cytoprotect 23.2%[10 µM].
CCCC[C@@H]1C[C@H]1C(NC(=O)Cc1ccccc1)c1ccc(Cl)cc1 (stereo partly drawn) was read as HPGD block -13.6%, GoLoco inh red -6.0%, ALDH1A1 inh -2.4% and HTT cytoprotect -42.5%.
`CCCN1CCC(=NNc2ccc(C(=O)O)cc2)CC1` gave HTT aggregate 16.5%, GoLoco inh red 7.3%, ALDH1A1 inh 25.1µM* and HTT cytoprotect -23.4%.

Compound activity (PubChem BioAssay)
